# Test results taken from PMC5540273 (PLoS ONE, 2017).
# What was measured:
# Conditions in all cases: concentration: 1 μM,replicates: in singlicate; n = 1
# [1] = test system: JAK1(JH2domain-pseudokinase)
# [2] = test system: JAK2(JH1domain-catalytic)
# [3] = test system: JAK3(JH1domain-catalytic)
# JNK1 = test system: T1, JNK1
# T1 construct: gene MAPK8
# JNK2 = test system: T2, JNK2
# T2 construct: gene MAPK9
# JNK3 = test system: T3, JNK3
# T3 construct: gene MAPK10
# KIT-autoinhibited = test system: KIT-autoinhibited
# KIT = test system: KIT
# LATS1 = test system: LATS1
# LATS2 = test system: LATS2
# LCK = test system: LCK
# LIMK1 = test system: LIMK1
# LIMK2 = test system: LIMK2
# LKB1 = test system: T4, LKB1
# T4 construct: gene STK11
# LOK = test system: T5, LOK
# T5 construct: gene STK10
# LRRK2 = test system: LRRK2
# LTK = test system: LTK
# LYN = test system: LYN
# LZK = test system: T6, LZK
# T6 construct: gene MAP3K13
# MAK = test system: MAK
# 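Further: KINOMEscan kinase panel screen.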
smiles,measurement,setting,value
NC(=O)Nc1sc(-c2ccc(F)cc2)cc1C(N)=O [GW789449],%Inh,[1],100%
same,%Inh,[2],99.1%
same,%Inh,[3],96.1%
same,%Inh,JNK1,55%
same,%Inh,JNK2,0%
same,%Inh,JNK3,20%
same,%Inh,KIT-autoinhibited,48%
same,%Inh,KIT,65%
same,%Inh,LATS1,2%
same,%Inh,LATS2,0%
same,%Inh,LCK,32%
same,%Inh,LIMK1,3%
same,%Inh,LIMK2,24%
same,%Inh,LKB1,0%
same,%Inh,LOK,22%
same,%Inh,LRRK2,0%
same,%Inh,LTK,35%
same,%Inh,LYN,0%
same,%Inh,LZK,0%
same,%Inh,MAK,0%
CC(C)S(=O)(=O)N1CCN(Cc2ccc3c(c2)nc(NC(=O)c2ccsc2)n3C[C@H](O)c2ccccc2)CC1 [GW635815],%Inh,[1],0%
same,%Inh,[2],77%
same,%Inh,[3],54%
same,%Inh,JNK1,19%
same,%Inh,JNK2,10%
same,%Inh,JNK3,15%
same,%Inh,KIT-autoinhibited,20%
same,%Inh,KIT,87%
same,%Inh,LATS1,0%
same,%Inh,LATS2,0%
same,%Inh,LCK,39%
same,%Inh,LIMK1,0%
same,%Inh,LIMK2,0%
same,%Inh,LKB1,0%
same,%Inh,LOK,0%
same,%Inh,LRRK2,66%
same,%Inh,LTK,25%
same,%Inh,LYN,0%
same,%Inh,LZK,69%
same,%Inh,MAK,18%
CCn1c(-c2nonc2N)nc2cncc(Br)c21 [SB-738004],%Inh,[1],0%
same,%Inh,[2],34%
same,%Inh,[3],62%
same,%Inh,JNK1,0%
same,%Inh,JNK2,0%
same,%Inh,JNK3,2%
same,%Inh,KIT-autoinhibited,55%
same,%Inh,KIT,32%
same,%Inh,LATS1,0%
same,%Inh,LATS2,79%
same,%Inh,LCK,0%
same,%Inh,LIMK1,0%
same,%Inh,LIMK2,5%
same,%Inh,LKB1,19%
same,%Inh,LOK,9%
same,%Inh,LRRK2,45%
same,%Inh,LTK,0%
same,%Inh,LYN,13%
same,%Inh,LZK,41%
same,%Inh,MAK,28%
COc1cc2ncn(-c3cc(OCC4CCCCC4)c(C(N)=O)s3)c2cc1OC [GSK204559],%Inh,[1],0%
same,%Inh,[2],0%
same,%Inh,[3],0%
same,%Inh,JNK1,20%
same,%Inh,JNK2,27%
same,%Inh,JNK3,19%
same,%Inh,KIT-autoinhibited,0%
same,%Inh,KIT,31%
same,%Inh,LATS1,0%
same,%Inh,LATS2,7%
same,%Inh,LCK,37%
same,%Inh,LIMK1,2%
same,%Inh,LIMK2,13%
same,%Inh,LKB1,0%
same,%Inh,LOK,63%
same,%Inh,LRRK2,20%
same,%Inh,LTK,10%
same,%Inh,LYN,0%
same,%Inh,LZK,0%
same,%Inh,MAK,18%
C[C@@H]1CNc2c(sc3ccc4nc(-c5ccncc5)ccc4c23)C(=O)N1,%Inh,[1],64%
same,%Inh,[2],0%
same,%Inh,[3],78%
same,%Inh,JNK1,0%
same,%Inh,JNK2,0%
same,%Inh,JNK3,0%
same,%Inh,KIT-autoinhibited,7%
same,%Inh,KIT,34%
same,%Inh,LATS1,0%
same,%Inh,LATS2,24%
same,%Inh,LCK,13%
same,%Inh,LIMK1,0%
same,%Inh,LIMK2,0%
same,%Inh,LKB1,0%
same,%Inh,LOK,14%
same,%Inh,LRRK2,100%
same,%Inh,LTK,65%
same,%Inh,LYN,6%
same,%Inh,LZK,0%
same,%Inh,MAK,0%
CC(C)c1nc(-c2cccc(NS(=O)(=O)c3ccccc3)c2)c(-c2ccnc(Nc3ccc4c(c3)CN(C)CC4)n2)s1 [GSK1649598],%Inh,[1],0%
same,%Inh,[2],20%
same,%Inh,[3],75%
same,%Inh,JNK1,84%
same,%Inh,JNK2,87%
same,%Inh,JNK3,94%
same,%Inh,KIT-autoinhibited,21%
same,%Inh,KIT,99.9%
same,%Inh,LATS1,6%
same,%Inh,LATS2,27%
same,%Inh,LCK,99.8%
same,%Inh,LIMK1,100%
same,%Inh,LIMK2,100%
same,%Inh,LKB1,0%
same,%Inh,LOK,97.5%
same,%Inh,LRRK2,0%
same,%Inh,LTK,5%
same,%Inh,LYN,98%
same,%Inh,LZK,45%
same,%Inh,MAK,53%
CCOC(=O)N1CCC(n2cnc(-c3ccc(F)cc3)c2-c2ccnc(N)n2)CC1 [SB-219952],%Inh,[1],42%
same,%Inh,[2],32%
same,%Inh,[3],0%
same,%Inh,JNK1,77%
same,%Inh,JNK2,96.8%
same,%Inh,JNK3,98.4%
same,%Inh,KIT-autoinhibited,8%
same,%Inh,KIT,40%
same,%Inh,LATS1,0%
same,%Inh,LATS2,0%
same,%Inh,LCK,0%
same,%Inh,LIMK1,8%
same,%Inh,LIMK2,13%
same,%Inh,LKB1,15%
same,%Inh,LOK,100%
same,%Inh,LRRK2,0%
same,%Inh,LTK,17%
same,%Inh,LYN,9%
same,%Inh,LZK,15%
same,%Inh,MAK,0%
CC(=O)c1c(-c2ccncc2)[nH]c(-c2ccncc2)c1C [GW493036],%Inh,[1],0%
same,%Inh,[2],20%
same,%Inh,[3],0%
same,%Inh,JNK1,25%
same,%Inh,JNK2,8%
same,%Inh,JNK3,11%
same,%Inh,KIT-autoinhibited,0%
same,%Inh,KIT,0%
same,%Inh,LATS1,7%
same,%Inh,LATS2,4%
same,%Inh,LCK,0%
same,%Inh,LIMK1,0%
same,%Inh,LIMK2,1%
same,%Inh,LKB1,0%
same,%Inh,LOK,0%
same,%Inh,LRRK2,26%
same,%Inh,LTK,0%
same,%Inh,LYN,0%
same,%Inh,LZK,42%
same,%Inh,MAK,34%
O=C(NOCC1CC1)c1cc(Br)c(F)c(F)c1Nc1ccc(I)cc1Cl,%Inh,[1],39%
same,%Inh,[2],0%
same,%Inh,[3],0%
same,%Inh,JNK1,12%
same,%Inh,JNK2,0%
same,%Inh,JNK3,0%
same,%Inh,KIT-autoinhibited,0%
same,%Inh,KIT,13%
same,%Inh,LATS1,14%
same,%Inh,LATS2,0%
same,%Inh,LCK,0%
same,%Inh,LIMK1,0%
same,%Inh,LIMK2,0%
same,%Inh,LKB1,7%
same,%Inh,LOK,2%
same,%Inh,LRRK2,0%
same,%Inh,LTK,0%
same,%Inh,LYN,9%
same,%Inh,LZK,9%
same,%Inh,MAK,37%
